Measurements taken from PubChem BioAssay (NCI).
Values joined by “and” are separate entries in the source; they are usually repeats but may differ in a detail not shown here. Equal values may be shown once. The panel holds about 83,000 compounds, 20% with a hit somewhere; the sample as a whole holds those more often.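 In brief: 96-well plates, 48 h treatment, single concentration, percent growth endpoint.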 Active and inactive are the calls of the source.

These compounds were tested on SNB-19 CNS (assay: NCI-60 one-dose screen, 48 h (100 = growth as untreated, 0 = no growth, -100 = all killed)). Details: 10 µM.
Procedure: Growth inhibition of the SNB-19 human tumor cell line is measured as a screen for anti-cancer activity. Cells are grown in 96 well plates and exposed to the test compound for 48 hours. Compounds are tested at a single concentration, which is 10^-5 M for most compounds. The reported endpoint is percent growth (GI% or GIPRCNT), where numbers from 0 - 100% represent growth inhibition, and numbers from -100% - 0 represent cell death. For example, a value of 40 represents 60% growth inhibition. A value of 0 means no net growth occurred over the course of the experiment. A value of -40 indicates 40% of cells at the beginning of the experiment died by the end of the experiment. A value of -100 means all cells are dead at the end of the experiment.
NCI-60 Human Tumor Cell Lines Screen was performed using the standard one-dose NCI protocol, which is described in more detail at https://dtp.cancer.gov/discovery_development/nci-60/default.htm.
Compounds with GIPRCNT values below 10 were considered active. Activity score was based on GIPRCNT using the following formula: […]
Score is 0 for GIPRCNT values of 100 or above, 50 for GIPRCNT values of 0, and 100 for GIPRCNT values of -100.

| Structure (SMILES) | growth |
| --- | --- |
| CC(C)(C)c1cc(NC(=O)Cc2ccc(-c3cnc4cc(-c5cnn(CCN6CCOCC6)c5)ccc4n3)cc2)no1 | 42.4% (inactive) |

Same assay, conditions: 10 µM unless noted

| Structure (SMILES) | growth |
| --- | --- |
| NC(=O)C1CC2C=CC1C2 (stereo not given) | 92.1% (inactive) |
| O=Nc1ccc(O)cc1 | 106% (inactive) and 99.3% (inactive) |
| CC(C)Cc1ccc(C(C)C(=O)NCc2ccc(Cn3c(=O)sn(CCCCl)c3=O)cc2)cc1 (stereo not given) | 91.2% (inactive) and 49.8% (inactive) |
| CC(C)(C)c1ccc(O)c(CNC2CCCCC2)c1 | 89.2% (inactive) and 90.9% (inactive) |
| CC(=O)Nc1ccc(O)cc1 | 101% (inactive) |
| CCCCCn1sc(=O)n(Cc2ccc(CNC(=O)C(C)c3ccc(CC(C)C)cc3)cc2)c1=O (stereo not given) | 98.7% (inactive) and 43.3% (inactive) |
| Cc1cc(O)c2c(c1)C(=O)c1cc(O)cc(O)c1C2=O | 82.5% (inactive) and 94.2% (inactive) |
| Cc1ncsc1CCO | 108% (inactive) and 103% (inactive) |
| O=C(Nc1ccc([N+](=O)[O-])cc1Cl)c1cc(Cl)ccc1O | 13.2% (inactive) and 21% (inactive) |
| COc1ccc2cc3[n+](cc2c1OC)CCc1cc2c(cc1-3)OCO2 | 38.6% (inactive) and 42.2% (inactive) |
| CN(C)c1ccc(C(Cc2ccc3ccccc3n2)Cc2ccc3ccccc3n2)cc1 | 61% (inactive) and 89.3% (inactive) |
| COc1ccc(Cn2c(NCCN=C(N)N)nc(=O)n(Cc3ccc(F)cc3)c2=O)cc1 | 77.6% (inactive) and 78.7% (inactive) |
| Fc1ccccc1Nc1n[nH]c(=S)s1 | 104% (inactive) |
| CC(=O)c1ccc2c(c1)N(CCCN1CCN(CCO)CC1)c1ccccc1S2 | 114% (inactive) and 46.4% (inactive) |
| CC[N+](CC)(CC(=O)Nc1c(C)cccc1C)Cc1ccccc1 | 95.4% (inactive) and 96.8% (inactive) |
| NC(=S)N/N=C(\c1ccc(Br)cc1)C1CC1 | 108% (inactive) |
| CN(C)c1ccc(C(=C2C=CC(=[N+](C)C)C=C2)c2ccccc2Cl)cc1 | -96.9% (active) and -95.6% (active) |
| O=[N+]([O-])c1ccc(-n2[nH]nnc2=S)cc1 | 98.1% (inactive) |
| COC(=O)/C=C/c1cc(O)c2c(c1)C(C(=O)OC)C(c1ccc(O)c(O)c1)O2 (stereo not given) | 35.7% (inactive) and 37.2% (inactive) |

| Structure (SMILES) | growth |
| --- | --- |
| CCN(CC)CCOc1ccc(/C=N/Nc2nc3c([nH]2)c(=O)n(C)c(=O)n3C)cc1 | 98.5% (inactive) and 102% (inactive) |
| O[C@H](c1cc(C(F)(F)F)nc2c(C(F)(F)F)cccc12)[C@@H]1CCCCN1 | 60.1% (inactive) and 65.9% (inactive) |
| O=C(Nc1cccc(Cl)c1)c1cc2ccccc2cc1O | 13.2% (inactive) |
| COc1cc2c(Nc3ccc(Cl)c(Cl)c3F)ncnc2cc1OCC1C[C@@H]2CN(C)C[C@@H]2C1 (stereo not given in full) | -93.5% (active) and 32.1% (inactive) |
| CN(C)CCCNC1=C(Cl)C(=O)c2ccccc2C1=O | 53.1% (inactive) and -9.85% (active) |
| CNc1ccc2nc3ccc(=[N+](C)C)cc-3sc2c1 | 1.89% (active) and -5.26% (active) |
| CO/N=C/C=C\C(=O)N/C=C/C[C@H]1/C=C/[C@H](O)/C=C\C=C\c2cccc(O)c2C(=O)O1 | 68.3% (inactive) and 56.7% (inactive) |
| COc1ccc2c(=O)cc(-c3ccccc3)[nH]c2c1 | 29.6% (inactive) and 27% (inactive) |
| O=C(c1ccc(Cl)cc1)C(NCCO)c1ccc(Cl)cc1 (stereo not given) | 101% (inactive) and 97.6% (inactive) |
| NC(=S)NS(=O)(=O)c1ccc(N)cc1 | 113% (inactive) |
| S=C1SCN(Cc2ccccc2)CN1Cc1ccccc1 | 96.4% (inactive) |
| O=C(Nc1cccc(-n2ccc3c(NC(=O)c4ccccc4)nccc32)c1)c1ccc(Cl)c(C(F)(F)F)c1 | 13.8% (inactive) and 55.4% (inactive) |
| Cc1n[nH]c(=O)n(/N=C\c2c[nH]c3ccccc23)c1=O | 105% (inactive) |
| C[N+](C)(C)CN1C(=O)c2ccccc2C1=O | 98.5% (inactive) |
| O=C(Nc1ccc(Cl)cc1)c1cc2ccccc2cc1O | 37.7% (inactive) and 29.6% (inactive) |
| CCOC(=O)C(CNc1ccccc1)C(=O)OCC | 91.2% (inactive) |
| CCOC(=O)Nc1ccc2c(c1)/C(=N\NC(N)=S)c1ccccc1-2 | 78.4% (inactive) and 75.3% (inactive) |
| c1ccc2c(CC3=NCCN3)cccc2c1 | 107% (inactive) and 104% (inactive) |
| CCN(CC)CCCC(CNc1ccnc2cc(Cl)ccc12)c1ccc(Cl)cc1 (stereo not given) | 2.34% (active) and 92.4% (inactive) |

Same assay, conditions: 30 µM

| Structure (SMILES) | growth |
| --- | --- |
| CC(C)(C)c1cc(NC(=O)Cc2ccc(-c3cnc4cc(-c5cnn(CCN6CCOCC6)c5)ccc4n3)cc2)no1 | 44% (inactive) |
